Data as given in PubChem BioAssay (NCATS).
Inconclusive results are not listed. Entries that show only a call come without a potency. Calls of active or inactive are those of the source. Calls follow the shape of the dose curve; as a rule, active = well fitted inhibition curve with a large enough effect; inconclusive = small, poorly fitted or top-dose-only effect; inactive = flat fitted curve, though single readings scatter.

system: CP203; test: qHTS profiling for inhibitors of Plasmodium falciparum proliferation (AID 504749); also: nearly all actives have a fitted effect of over 60% in size; conditions: P. falciparum in erythrocytes, SYBR Green DNA, 72 h; series mostly up to 28.7 µM
From the text: NIH National Institute of Allergy and Infectious Diseases [NIAID] NIH Chemical Genomics Center [NCGC] MLPCN Grant: None Assay Provider: Xinzhuan Su, NIAID NCGC Assay Overview: Plasmodium falciparum is a virulent malarial parasite that kills 1-2 million people worldwide each year. Transmitted by mosquitoes, the sporozoite form of the parasite enters the blood stream to infect hepatocytes, where they become merozoites that infect red blood cells (erythrocytes). Within erythrocytes, merozoites begin a […] cycle of growth and division, after which the parasite is released to infect new red blood cells. Gametocytes, which form within erythrocytes as well, circulate in the bloodstream and are ingested by the mosquito, thereby completing the life cycle. To profile malarial isolates for differential chemical responses and to identify inhibitors of malarial growth, an assay that measures P. falciparum growth and replication within erythrocytes was employed. This assay uses a DNA binding fluorescent dye (SYBR Green) to detect parasite DNA following cell lysis. Because mature erythrocytes lack DNA, only Plasmodium-derived DNA is detected.
NCGC Assay Protocol Summary: The SYBR Green viability assay was adapted from a method described previously (Plouffe et al., 2008). For screening 3 ul culture medium was dispensed into 1536 well black clear bottom plates (Aurora Biotechnologies) using a Multidrop Combi (Thermo Fisher Scientific Inc.), 23 nL compounds in DMSO were added by a pin tool (Kalypsys), and 5 ul of erythrocytes infected with P. falciparum (0.3% parasitemia, 2.5% hematocrit final concentration) were added. The plates were incubated at 37 C in a humidified incubator in 5% CO2 for 72 h, and 2 ul lysis buffer (20 mM Tris HCl, 10 mM EDTA, 0.16% saponin, 1.6% triton X, 10X SYBR Green I supplied as 10,000X […] by Invitrogen) was added to each well. The plates were mixed for 25 sec with gentle shaking and incubated overnight at room temperature in the dark. The following morning, fluorescence intensity at 485(14) nm excitation and 535(25) nm emission wavelengths was measured on an EnVision (Perkin Elmer) plate reader. Plate reads were normalized relative to the control inhibitor (0.29 uM artemisinin) and vehicle (DMSO) wells present on each plate and then corrected by an algorithm using vehicle-only control plates at the beginning and end of the compound plate stack.
Potency is read from the fitted curve at half-maximal effect.

Row | Structure (SMILES) | Potency
1 | CC(C)NC(C)Cc1ccc(I)cc1 (configuration not stated) | inactive
2 | C#CC1(O)CCC2C3CCC4=CC(=O)CCC4(C)C3CCC21C (configuration not stated) | inactive
3 | CN1C2CCC1CC(OC(=O)c1cc(Cl)cc(Cl)c1)C2 (configuration not stated) | inactive
4 | CCCCc1ccc(C(=O)O)nc1 | inactive
5 | CCCN1CCC[C@H](c2cccc(O)c2)C1 | inactive
6 | NC(=O)CN1CC(O)CC1=O (configuration not stated) | inactive
7 | Cc1cc(O)ccc1Cl | inactive
8 | COC(=O)c1cncn1C(C)c1ccccc1 (configuration not stated) | inactive
9 | c1ccc(C2(c3ccccc3)CC2C2=NCCN2)cc1 (configuration not stated) | inactive
10 | CC(=O)OCC1=C(C(=O)O)N2C(=O)[C@@H](N)[C@@H]2SC1 | inactive
11 | C1CCC(NC2CCCCC2)CC1 | inactive
12 | O=C(O)COc1ccccc1 | inactive
13 | C=CCN1CC[C@]23CCCCC2[C@H]1Cc1ccc(O)cc13 (some centres not stated) | inactive
14 | C[C@]12CCC(=O)C(O)=C1CC[C@@H]1[C@H]3CCC(=O)[C@@]3(C)CC[C@@H]12 | inactive
15 | O=C(O)C(Cl)Cl | inactive
16 | CC(=O)[O][Hg][c]1ccccc1 | 13.5 µM (active)
17 | CC[N+]1(CCOC(=O)C(O)(c2ccccc2)c2ccccc2)CCCCC1 | inactive
18 | CCCCCCCCCC(CC)c1ccc(S(=O)(=O)O)cc1 (configuration not stated) | inactive
19 | Cc1ccc(Cl)c(O)c1 | inactive
20 | COC(=O)[C@@H](N)CCCN=C(N)N[N+](=O)[O-] | inactive
21 | NC1=NC(=O)N2CC12 (configuration not stated) | inactive
22 | O=[N+]([O-])c1ccc([As](=O)(O)O)cc1 | 9.53 µM (active)
